Source: PubChem BioAssay
The list is not random: actives were taken first. Their share in the collection is about 19%.
TDP1 cell noCPT – qHTS for Inhibitors of human tyrosyl-DNA phosphodiesterase 1 (TDP1): qHTS in cells in absence of CPT; Potency, µM (top dose mostly 46.2 µM), inactives show at the highest dose activity change, negative = growth inhibition, most hits filed as inhibitors; actives 15% (n = 420,000); AID 686978, 2013; DT40 Tdp1-/- hTDP1 cells, no CPT, ATP luminescence, 48 h; also: potency is read from the fitted curve at half-maximal effect; nearly all actives have a fitted effect of over 55% in size
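Growth of hTDP1-complemented DT40 Tdp1-knockout cells is measured by ATP luminescence after at least 48 hr compound exposure at 37 °C, with DMSO substituting for the 20 nM CPT used in the parallel screen.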
uPA generation – qHTS for Inhibitors of Cell Surface uPA Generation | AID 540303, 2011 | Potency, µM (top dose mostly 38.3 µM), inactives show top-dose activity change, negative = inhibition, usual class: inhibitors | actives 0.31% (n = 330,000) | cell surface uPA generation assay, qHTS; active = well fitted inhibition curve with a large enough effect; inconclusive = small, poorly fitted or top-dose-only effect; inactive = no such curve, though single readings can be large or run the other way; tested in mouse RAW 264.7 cells; also: potency is read from the fitted curve at half-maximal effect; nearly all actives have a fitted effect of over 55% in size
HT1080NT lethal – qHTS for induction of synthetic lethality in tumor cells producing 2HG: qHTS for the HT-1080-NT fibrosarcoma cell line | Potency, µM (series often up to 46.1 µM), without a hit: top-dose activity, negative = less viability, hits mostly cytotoxic | HT-1080-NT fibrosarcoma viability, CellTiter-Glo ATP luminescence, 48 h | actives 1.6% (n = 360,000);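 also: NT is the 2HG producing partner of a matched IDH1 knockdown line; potency is read from the fitted curve at half-maximal effect; 0% = DMSO-treated cells and -100% = media-only wells without cells; nearly all actives have a fitted effect of over 55% in size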
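750 cells/well, RPMI + 5% FBS; 2 h settle, compound pin-transfer, 48 h at 37 degrees C. CellTiter-Glo 10 min RT, luminescence. Normalized to DMSO and media-only wells.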
IL1B secr inh – qHTS for Inhibitors of Inflammasome Signaling: IL-1-beta AlphaLISA Primary Screen. THP-1 LPS/ATP IL-1B secretion, AlphaLISA, 16 h; active compounds read low. AID 743279, 2014. actives 4.7% (n = 360,000). activity change, % at 57.5 µM; in the data active = activity change below about -50%; inconclusive = mostly about -30% to -49%
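THP-1 cells pretreated 1 hr with compounds (up to 57.5 uM final), then stimulated with LPS (250 ng/mL final) plus ATP (1.25 mM final); secreted IL-1B measured by AlphaLISA after 16 hr, decreased signal indicating inhibition.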
TDP1 cell CPT – qHTS for Inhibitors of human tyrosyl-DNA phosphodiesterase 1 (TDP1): qHTS in cells in presence of CPT | Potency, µM (series often up to 46.2 µM), for the others: at the highest dose activity change, negative = growth inhibition, usual class: inhibitors | actives 12% (n = 420,000) | chicken DT40 Tdp1-/-;hTDP1 cells + 20 nM CPT, ATP luminescence, 48 h; also: potency is read from the fitted curve at half-maximal effect; nearly all actives have a fitted effect of over 55% in size
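Chicken DT40 Tdp1-/- cells stably complemented with human TDP1 were seeded at 400 cells/well in medium containing 20 nM camptothecin, exposed to pin-transferred compounds, and grown at 37 °C for at least 48 hr. Viability was read as ATP luminescence.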
HT1080 IDH1KD tx – qHTS for induction of synthetic lethality in tumor cells producing 2HG: qHTS for the HT-1080-IDH1KD cell line. AID 686971, 2013. Potency, µM (doses to about 46.1 µM), for inactives: at the top dose activity, negative = toxicity, usual class: cytotoxic. HT-1080 IDH1 knockdown viability, ATP luminescence, 48 h. actives 2% (n = 360,000);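 also: potency is read from the fitted curve at half-maximal effect; 0% = DMSO wells and -100% = cell-free medium wells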
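CellTiter-Glo luminescence after 48 h compound exposure at 37 degrees C of IDH1-knockdown HT-1080 cells in 5% FBS RPMI. %Activity scaled between DMSO wells and cell-free media wells, with curves fitted and assigned curve classes.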
Starred values were filed as active, the others as inactive; u = inconclusive; x = no result shown; [ ] = another dose, or the depositor's remark. Unless noted, calls follow the shape of the dose curve; as a rule, active = well fitted curve in the direction sought with a large enough effect; inconclusive = small, poorly fitted or top-dose-only effect, or another doubt; inactive = no such curve, though single readings can be large; an effect the other way counts as inactive or inconclusive. Unless noted, % is scaled to controls: 0 for no effect and ±100 for the full control effect.

SMILES | TDP1 cell noCPT | uPA generation | HT1080NT lethal | IL1B secr inh | TDP1 cell CPT | HT1080 IDH1KD tx
COc1ccccc1CNC(=O)C1CC(c2c(Cl)cccc2Cl)=NO1 (configuration not stated) | -29.2% | -8.8% | 1.0% | -13.7 | -26.0% | -5.7%
Cn1cccc1C(=O)N1CCC[C@@]2(CCN(C(=O)Nc3cccc(C#N)c3)C2)C1 | -15.9% | x | x | x | -4.6% | x
O=C(CN1CCN(C(=O)c2ccco2)CC1)Nc1cc(C(F)(F)F)ccc1Cl | 23.1µM* | -5.1% | 8.3% | -8.8 | u | 0.9%[9.24 µM]
C=CCn1c(SCc2c(C)noc2C)nc2ccccc2c1=O | 0.794µM* | x | 0.562µM* | 40.0 | 0.562µM* | 0.316µM*
O=C(CSc1nc2ccc(Cl)cc2[nH]1)NCc1ccco1 | u | -6.7% | -8.0% | -67.1* | -22.3% | -4.0%
Oc1ccccc1/C=N/Nc1cc(N2CCCC2)nc(N2CCCC2)n1 | 11.6µM* | 6.8% | -2.3% | -103.2* | 11.6µM* | -11.9%
CC(=O)N1c2ccccc2C(C)(c2ccccc2)CC1(C)C (configuration not stated) | u | 15.5% | -4.4% | 15.9 | u | u
CCN(CC)CCCNC(=O)c1cc(-c2ccc(O)cc2)on1 | -12.5% | -3.2% | 7.9% | 0.0 | -3.5% | 9.6%
COCC(=O)N1CCC2(CC1)CN(C(=O)Nc1cccc(C#N)c1)C2 | 4.7% | x | x | x | 13.1% | x
CCOC(=S)SCC(=O)N1CCc2cc(OC)c(OC)cc2C1C1C(=O)CC(C)(C)CC1=O (configuration not stated) | 6.3% | -3.3% | -7.5% | 0.0 | 17.3% | -6.8%
COc1ccc2oc(-c3ccc(C)c(NC(=O)COc4cc(C)cc(C)c4)c3)nc2c1 | 5.17µM* | x | x | x | 7.31µM* | x
COC(=O)c1cc(C)[nH]c2c(C)cc3nc4ccccc4c3c12 | u | -6.2% | u | -97.7* | u | u
CCn1nc(C)cc1C(=O)Sc1cccc(Cl)c1 | 4.11µM* | 0.5% | 18.4µM* | -6.5 | 3.66µM* | u
O=C(Nc1ccccc1F)N(CCCN1CCOCC1)Cc1cc2cc3c(cc2[nH]c1=O)OCCO3 | 16.4µM* | -7.4% | -27.4% | u | 16.4µM* | u
CCCCOc1ccc(C(O)(CC)CCN2CCOCC2)cc1 (configuration not stated) | -26.9% | 1.9% | -12.9% | u | -25.7% | -15.0%
Cc1ccc(S(=O)(=O)N2C[C@H]3C(=O)C[C@@H](c4ccccc4C)N(S(=O)(=O)c4ccc(C)cc4)[C@H]3C[C@H]2c2ccccc2)cc1 | -26.7% | x | 13.9% | -18.0 | -24.0% | 15.6%
Cn1ccc2c(/C=C/c3ccc(F)cc3)cc3c(c21)C1CCC3O1 (configuration not stated) | 11.6µM* | x | u | 14.0 | 25.9µM* | u
CCc1c(-c2cccc(OC)c2)ncn1Cc1cccc(-c2ccccc2)c1 | 8.2µM* | x | 7.31µM* | -16.2 | 6.51µM* | u
CCOC(=O)c1ccc(S(=O)(=O)N2CCN(CCc3ccncc3)CC2)cc1 | -30.1% | u | 3.4% | -13.9 | -60.9% | -2.5%
Cc1ccc(S(=O)(=O)N2C[C@H]3C(=O)C[C@@H](c4ccccc4)N(S(=O)(=O)c4ccc(C)cc4)[C@H]3C[C@H]2c2ccccc2Cl)cc1 | -1.7% | x | 13.3% | -7.3 | -0.1% | 18.3%
NC1CCN(c2c(F)cc3c(=O)c(C(=O)O)cn(C4CC4)c3c2Cl)C1 (configuration not stated) | 6.51µM* | -14.3% | 7.7% | 0.0 | 7.31µM* | 12.7%
COc1cccc(N(C(=O)CCl)C(C(=O)NCCc2ccccc2)c2cccs2)c1 (configuration not stated) | 4.61µM* | -12.4% | 1.64µM* | u | 4.11µM* | 1.3µM*
Cc1ccc(/C=C/C(=O)Nc2cccc(S(=O)(=O)N3CCOCC3)c2)o1 | u | -0.5% | -20.0% | 7.6 | 23.1µM* | -3.1%
O=C(CCCCn1c(=O)c2ccccc2n(Cc2ccc(F)cc2)c1=O)NCc1ccco1 | 14.6µM* | -12.3% | 18.4µM* | -3.8 | 16.4µM* | -15.0%[9.24 µM]
COc1ccc(-c2cc3c(c4c2ccn4C)C2CCC3O2)cn1 (configuration not stated) | 16.4µM* | x | 12.8% | 8.3 | 18.4µM* | -0.3%
SMILES | TDP1 cell noCPT | uPA generation | HT1080NT lethal | IL1B secr inh | TDP1 cell CPT | HT1080 IDH1KD tx
COc1ccc(NC(=O)CC2C(=O)N(c3ccc(F)cc3)C(=O)N2Cc2cccnc2)cc1 (configuration not stated) | -14.3% | x | x | x | u | x
O=C(c1ccc(=O)[nH]c1)N(c1ccccc1)C(CCc1ccccc1)c1nc2ccccc2[nH]1 (configuration not stated) | u | x | -1.0% | -8.8 | -27.1% | 7.1%
c1ccc(-c2nc(NCCCN3CCOCC3)c3ccccc3n2)cc1 | u | -1.2% | -0.9% | u | 9.4% | -14.2%
CC(C)(C)c1ccc(-c2cc(C(=O)NNC(=O)Nc3ccccc3)c3ccccc3n2)cc1 | 20.6µM* | -10.9% | u | -50.2* | u | u
CCCN(CCC)c1nc(-c2ccccn2)nc2ccccc12 | 3.26µM* | -17.9% | u | -96.4* | 1.3µM* | 9.2µM*
COc1cc(CNC[C@H]2O[C@@H](n3ccc(N)nc3=O)[C@H](O)[C@@H]2O)ccc1OCc1cccc(Cl)c1 | -3.0% | x | 1.8% | -19.2 | -0.6% | -0.3%
COCc1cc(C)nc2sc3c(=O)n(-c4cc(C)ccc4C)nnc3c12 | -2.2% | x | x | x | -5.7% | x
CC(=O)C1=C(C)Nc2ncnn2C1c1ccc(Br)cc1 (configuration not stated) | -3.0% | 4.7% | -1.8% | 16.5 | 3.3% | -0.4%
COc1ccc(CNC(=S)Nc2ccccc2)cc1Cl | -9.6% | 5.0% | -4.3% | u | -22.2% | -9.1%
Cc1cc(=O)n(CC(=O)NCCN2CCOCC2)c2c1c(C)nn2-c1ccccc1 | 12.0% | 0.2% | u | 44.1 | -9.4% | -9.3%
Cc1cc(C(=O)NNc2ccc(F)cc2)no1 | -7.8% | -6.4% | u | 5.0 | 9.0% | 5.17µM*
